Compounds with a hit are over-represented: about 28% of the library has one in this group of screens.
CYP2C9 inhib: blocks human cytochrome P450 2C9 | P11712 | CYP2C9 Supersomes, luciferin-H conversion, luminescence | inhibition, % at 5 µM | hit rate 20% among 96,000 | AID 777;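 active = blocking of liver enzyme CYP2C9 beyond about 50% at 5 µM, limit read from the data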
CYP2C19 activ: cytochrome P450 2C19 (human) activation. activation factor at 5 µM. 96,000 tested, under 10 active. recombinant CYP2C19, luciferin-H EGE luminescence; hits give high values; 0 = fully inhibited enzyme, 1 = untreated enzyme;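 active = activation factor of at least 2 at 5 µM in the primary screen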;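 also: 0 = wells with 2.5 mM tranylcypromine and 1 = vehicle-only wells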
Target sequence (P33261 whole entry, looked up): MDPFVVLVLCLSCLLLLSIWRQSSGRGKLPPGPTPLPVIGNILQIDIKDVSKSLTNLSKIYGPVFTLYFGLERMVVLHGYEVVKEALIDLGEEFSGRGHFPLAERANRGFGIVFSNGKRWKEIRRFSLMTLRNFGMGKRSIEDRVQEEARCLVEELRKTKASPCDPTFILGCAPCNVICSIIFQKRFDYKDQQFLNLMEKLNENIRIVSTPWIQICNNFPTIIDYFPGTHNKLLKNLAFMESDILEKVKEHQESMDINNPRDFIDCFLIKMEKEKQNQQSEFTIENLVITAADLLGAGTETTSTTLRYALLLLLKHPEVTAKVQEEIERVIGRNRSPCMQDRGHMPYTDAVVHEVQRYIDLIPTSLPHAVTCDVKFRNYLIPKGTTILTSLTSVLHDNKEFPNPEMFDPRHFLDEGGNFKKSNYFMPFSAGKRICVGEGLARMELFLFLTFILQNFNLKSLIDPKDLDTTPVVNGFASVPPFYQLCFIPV
CYP2C19 inhib: human CYP2C19 inhibition; P33261; CYP2C19 Supersomes, luciferin-H EGE luminescence, 30 min; hit rate 21% among 96,000; inhibition, % at 5 µM;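 active = CYP2C19 inhibition above a set limit at 5 µM in the primary screen, cut at about 50% in these data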;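 also: plate controls were negative control wells for no effect and 2.5 mM tranylcypromine positive control for full effect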
CD11b adhes inh: CD11b/CD18-fibrinogen binding inhibition. AID 1497. hit rate 0.54% among 93,000. inhibition, % at 10 µM. K562 CD11b/CD18 adhesion to fibrinogen, ATPlite luminescence; Mn2+ added to activate the integrin;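 active = primary inhibition of 50% or more at 10 µM, then 40% or more on retest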
CYP2C9 activ: activators of human CYP2C9; P11712; recombinant CYP2C9, luciferin-H conversion, luminescence; hits give high values; factor 1 = untreated enzyme, 0 = blocked; activation factor at 5 µM; hit rate 1.4% among 96,000;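 active = activation factor of 2 or more for CYP2C9 at a 5 µM dose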;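 also: 0 = sulfaphenazole-blocked wells and 1 = vehicle-only wells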
Mac1 fbg enh: CD11b/CD18-fibrinogen binding enhancement. P05107+P11215. K562 CD11b/CD18 adhesion to fibrinogen, ATPlite luminescence. activation, % at 10 µM. hit rate 0.07% among 93,000. AID 1499;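 active = 10 µM primary screen giving 50% or more activity, confirmed by 40% or more on retest at that dose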
The depositor's hits bear a star; x = no result given.

SMILES | CYP2C9 inhib | CYP2C19 activ | CYP2C19 inhib | CD11b adhes inh | CYP2C9 activ | Mac1 fbg enh
O=C(C1CCC(=O)N1C1CCCCC1)N1CCC2(CC1)OCCO2 (centres undefined) | 9.2 | 1 | 2.7 | 4.8 | 0.9 | 3.1
O=C(NC1CC1)C1CSC(c2cccnc2)=N1 (centres undefined) | -0.2 | 1 | -4.7 | -6.0 | 1 | -0.8
CCOP(=O)(C#CC(C)(C)C)C(O)(c1ccccc1)C(F)(F)F (centres undefined) | -28.6 | 1.2 | -24.5 | -2.1 | 1.3 | -0.7
CN(C)C(Cc1ccccc1)C(=O)c1ccc(-c2ccccc2)cc1 (centres undefined) | 74.5* | 0.5 | 49.6 | 9.6 | 0.3 | -2.9
C=CCn1c(O)c(C(C)=NCc2cc(OC)cc(OC)c2)c(=O)[nH]c1=O | 84.8* | 0.2 | 83.0* | -13.6 | 0.2 | 2.5
Oc1ccc(Cl)cc1CN1CCN(Cc2ccccc2)CC1 | 56.3* | 0.1 | 90.2* | 4.2 | 0.4 | -2.6
COc1ccc(CN2CCN(c3ccccc3)CC2)c(C)c1C | -2.9 | 0.2 | 83.1* | 1.6 | 1 | -1.7
COc1cc(OC)c(OC)cc1CNCCc1ccc(OC)c(OC)c1 | -3.3 | 1.1 | -8.4 | -20.1 | 1 | 3.1
Cc1ccc(C(=O)C2(C)N(O)C(C)C(c3cccs3)=[N+]2[O-])cc1 (centres undefined) | 56.0* | 0.7 | 29.9 | -0.4 | 0.4 | -1.2
O=C(CCCC1=NS(=O)(=O)c2ccccc2N1)N1CCC2(CC1)OCCO2 | 1.6 | 1 | -1.0 | -3.7 | 1 | -3.2
CCCC(C)C1C(C#N)=C(N)Oc2c1c(=O)oc1ccccc21 (centres undefined) | 70.3* | 0.8 | 21.9 | -6.8 | 0.3 | 3.3
O=C1NC(=O)N(c2ccc3c(c2)OCO3)C(=O)/C1=C\c1ccc(N2CCCCC2)o1 | x | x | x | -5.5 | x | -1.4
O=P1(Nc2cccnc2)COc2ccccc2OC1 | -0.5 | 0.9 | 11.8 | -9.3 | 1 | -3.0
CC(C)Oc1ccc(Cc2c(O)[nH]c(=O)[nH]c2=O)cc1 | -5.6 | 1.1 | -9.0 | -11.7 | 1.1 | 0.7
CCN1CCN(Cc2ccccc2C)CC1 | -14.2 | 1 | -2.4 | -16.3 | 1.1 | -1.7
CCN(CCNc1ccc([N+](=O)[O-])c2cccnc12)S(=O)(=O)c1ccc(Cl)cc1 | 50.9* | 0.4 | 60.9* | -4.9 | 0.5 | -0.8
C=CCn1c(O)c(C(CC)=Nc2cc(OC)ccc2OC)c(=O)[nH]c1=O | 90.0* | 0.2 | 79.3* | -14.8 | 0.1 | 0.9
CC(C)(C)P(=O)(c1ccncc1)N1CCCC1 (centres undefined) | 35.0 | 1 | 4.3 | 6.8 | 0.7 | 2.3
CC(C)Oc1ccc(C2C(C#N)=C(N)Oc3c2c(=O)oc2ccccc32)cc1 (centres undefined) | 90.3* | 1 | -3.5 | -5.7 | 0.1 | -4.7
CCCCSP1(=S)NCCCO1 (centres undefined) | 26.3 | 0.7 | 25.8 | -3.3 | 0.7 | 2.1
COc1ccc(N2C(=O)CC(N3CC=C(c4ccccc4)CC3)C2=O)cc1 (centres undefined) | 37.7 | 1 | -1.7 | -7.6 | 0.6 | -0.6
COc1ccc(CCNCc2ccncc2)cc1OC | 52.1* | 0.3 | 65.9* | 9.9 | 0.5 | -4.4
CCCCn1c(O)c(C(CC)=NCCN2CCOCC2)c(=O)[nH]c1=O | 63.8* | 0.6 | 36.7 | 27.9 | 0.4 | 0.1
CC12CN3CC(C)(CN(C1)C3c1ccco1)C2=O (centres undefined) | 6.5 | 0.9 | 5.3 | 67.1 | 0.9 | 5.4
CC1SC2(CN3CCC2CC3)NC1=O (centres undefined) | 3.4 | 0.9 | 10.0 | 26.2 | 1 | 3.7
SMILES | CYP2C9 inhib | CYP2C19 activ | CYP2C19 inhib | CD11b adhes inh | CYP2C9 activ | Mac1 fbg enh
CCOP1(=S)Oc2cc3c(cc2C(C(=O)OC)(C(F)(F)F)O1)OCO3 (centres undefined) | 89.1* | 0 | 98.2* | -22.0 | 0.1 | 2.9
Clc1ccc2c(c1)C(c1ccccc1Cl)=NCc1nnc(N3CCN(CCSc4ccccc4)CC3)n1-2 | 67.8* | 0.9 | 7.5 | 1.5 | 0.3 | -3.4
CCCCn1c(O)c(C(C)=NCc2ccc(F)cc2)c(=O)[nH]c1=O | 49.5 | 0.8 | 23.3 | -6.6 | 0.5 | 2.2
Cc1cc(OC(=O)c2ccco2)c2c3c(c(=O)oc2c1)CCC3 | -14.2 | 1.2 | -19.7 | 7.9 | 1.1 | -2.2
Cn1c(O)c(C=NCCc2c[nH]c3ccccc23)c(=O)n(C)c1=O | 0.1 | 1.1 | -9.0 | -16.6 | 1 | -1.6
CC1(C)CSC(Nc2ccc(F)c(Cl)c2)=N1 | 20.0 | 0.6 | 42.0 | 10.8 | 0.8 | -2.1
CCOC(=O)N(CC)c1ccc(C(O)(C(=O)OC)C(F)(F)F)cc1 (centres undefined) | 33.7 | 0.4 | 64.4* | -9.1 | 0.7 | -1.5
CN1CCc2nc(SCC(=O)OC(C)(C)C)c(C#N)cc2C1 | 22.4 | 0.3 | 70.6* | 7.4 | 0.8 | -5.1
Cc1oc(-c2ccccc2F)nc1CS(=O)CC(=O)N1CCC2(CC1)OCCO2 (centres undefined) | -3.9 | 1.1 | -7.5 | -10.1 | 1 | -3.0
Cn1cc(C(=O)c2ccccc2)c2ccccc21 | -192.1 | 0.8 | 22.6 | 5.8 | 2.9* | -1.2
CCOC(=O)c1cn2nc(OP(=S)(OCC)OCC)cc2nc1C | 82.5* | 0 | 98.3* | 4.8 | 0.2 | 3.3
O=C(COc1ccc2ccccc2c1)N1CCN(CC2CC3C=CC2C3)CC1 (centres undefined) | 27.0 | 0.9 | 14.6 | x | 0.7 | x
CCC(=NCc1ccco1)c1c(O)n(-c2ccc(C)cc2)c(=O)[nH]c1=O | 17.7 | 0.8 | 24.2 | -14.1 | 0.8 | -2.3
CCC(=NCCCN(CC)CC)c1c(O)n(-c2ccccc2)c(=O)[nH]c1=O | 10.6 | 1 | 3.1 | -2.0 | 0.9 | 2.8
CC1(C)COC(Nc2cccc(Cl)c2)=N1 | 76.2* | 0.9 | 11.5 | -12.2 | 0.2 | -3.7
COc1ccc(C2C(C#N)=C(N)Oc3c2c(=O)oc2ccccc32)cc1Cn1cc([N+](=O)[O-])cn1 (centres undefined) | 96.8* | 0.7 | 33.2 | x | 0 | x
COc1ccc(-n2c(O)c(C(C)=NC3CC3)c(=O)[nH]c2=O)cc1 | -15.9 | 0.7 | 30.7 | 0.4 | 1.2 | -3.9
NC12CN3CN(CN(C3)C1)C2 (tested in a mixture with another compound) | -96.8 | 1 | 4.6 | -4.8 | 2* | 2.7
Cc1cc(O)c(CN2CCN(c3ccccc3)CC2)cc1C | 20.0 | 0.6 | 37.7 | -3.7 | 0.8 | -3.1
CN1C(=O)C(=Cc2ccc(N3CCCCCC3)o2)C(=O)N(C)C1=S | 23.1 | 0.4 | 59.2* | x | 0.8 | x
Cc1cccc(C)c1NC(=O)c1cccn(Cc2ccc3c(c2)OC(F)(F)O3)c1=O | 33.9 | 0.3 | 68.2* | 23.8 | 0.7 | -2.1
CN(C)c1cc(N)c2c(n1)CCC2 (tested in a mixture with another compound) | -0.3 | 1 | -3.0 | -11.9 | 1 | 4.8
O=C(C1CC(c2ccccc2O)=NO1)N1CCC2(CC1)OCCO2 (centres undefined) | 3.1 | 0 | 100.0* | -7.9 | 1 | -3.7

Source: PubChem
